These entries were drawn from the full list.
aSyn UTR act = Activators via SNCA 5'UTR binding, MLPCN | alpha-synuclein 5'UTR reporter, activators screen | activity score, % (tested at 7.5 µM), hits read low | 7.1% of 300,000 active; in the data active = activity score below about -60%
An asterisk follows results filed as active.

How did N#Cc1cc2c(nc1SCC(=O)Nc1sc3c(c1C#N)CCC3)CCC2 do in these assays?
aSyn UTR act: -141*

How did C/C(=C\C(=O)c1ccc(Cl)cc1)Nc1ccc(Br)cc1 do in these assays?
aSyn UTR act: -131*

How did CCOc1cc(/C=C2\N=C(C)OC2=O)cc(Br)c1OCC(=O)OC do in these assays?
aSyn UTR act: -64*

Results for O=C(CSc1nnc(-c2ccccc2)o1)Nc1ccccc1F ?
aSyn UTR act: 74

How did O=C(COC(=O)[C@@H]1CCCN1S(=O)(=O)c1ccc(Cl)cc1)NCC(F)(F)F do in these assays?
aSyn UTR act: 31

What do the screens show for `COc1ccccc1C(=O)N(CCC1CCCN1C)c1nc2ccccc2s1` (stereo unspecified)?
aSyn UTR act: -103*

How did O=C(NCCn1cc(SCc2ccccc2F)c2ccccc21)c1c(F)cccc1F do in these assays?
aSyn UTR act: -62*

How did O=C(N/N=C\c1ccc(Cl)s1)C1COc2ccccc2O1 (stereo unspecified) do in these assays?
aSyn UTR act: -67*

What do the screens show for `c1ccc(Nc2ccnc(Nc3ccccc3)n2)cc1`?
aSyn UTR act: -100*

What do the screens show for `COc1ccc(Oc2c(C)oc3cc(OC(=O)N4CCOCC4)ccc3c2=O)cc1`?
aSyn UTR act: 56

Results for COc1ccc(C(=O)Nc2cc(OC)nc(OC)n2)cc1 ?
aSyn UTR act: -125*

What do the screens show for `CCN=C1NN=C(c2c[nH]c3ccccc23)CS1`?
aSyn UTR act: -68*

What do the screens show for `CC(=O)c1ccc(OCc2cc(C(=O)N3CCN(c4ccccc4)CC3C)no2)cc1` (stereo unspecified)?
aSyn UTR act: -163*

What do the screens show for `O=C(Cc1ccccc1)Nc1ccc(CN2CCOCC2)cc1`?
aSyn UTR act: -87*

What do the screens show for `N/C(=N\OC(=O)c1cccnc1)c1ccc(Cl)cc1Cl`?
aSyn UTR act: -153*

Results for Nc1nc(-c2ccc3c(c2)OCCO3)cs1 ?
aSyn UTR act: -86*

What do the screens show for `CC/C(C)=N\Nc1nc(-c2cc3cc(OC)ccc3oc2=O)cs1`?
aSyn UTR act: -119*

How did O=C(Nc1ccccc1)Nc1ccc(F)cc1F do in these assays?
aSyn UTR act: -115*

What do the screens show for `Cc1ccc(OCc2cc(C(=O)N(CCO)Cc3cccs3)no2)cc1C`?
aSyn UTR act: -81*

Results for O=C(COc1ncnc2cc(Cl)ccc12)c1ccccc1 ?
aSyn UTR act: -62*

What do the screens show for `O=C(NC(=O)N1CCN(c2ccccc2)CC1)c1ccc(Cl)cc1`?
aSyn UTR act: -66*

Results for CC(=O)Nc1ccc(-c2cc3ccccc3o2)cc1 ?
aSyn UTR act: -147*

What do the screens show for `COc1cccc(NC(=O)c2cc3cccc(OC)c3o/c2=N\O)c1`?
aSyn UTR act: -81*

How did Cc1ccc(C)c(NC(=S)c2nc3ccccc3s2)c1 do in these assays?
aSyn UTR act: -258*

How did COc1ccccc1Nc1ccc([N+](=O)[O-])cn1 do in these assays?
aSyn UTR act: -74*

What do the screens show for `COc1ccc(/C(C)=N/Nc2ccc(C(=O)O)cc2)cc1OC`?
aSyn UTR act: -137*

Results for O=C(Nc1ccc(N2CCOCC2)cc1)Nc1ccc2nc(-c3ccco3)c(-c3ccco3)nc2c1 ?
aSyn UTR act: 112

How did COc1ccc(C2C(C#N)=C(N)N(c3ccccc3)C3=C2C(=O)CCC3)cc1Cn1cc([N+](=O)[O-])cn1 (stereo unspecified) do in these assays?
aSyn UTR act: 58

How did CCC(C)NC(=O)c1cc2cc3ccc(OC)cc3nc2s1 (stereo unspecified) do in these assays?
aSyn UTR act: -131*

What do the screens show for `CCN(CCO)c1ccc(N=Nc2cc(C)[nH]n2)cc1`?
aSyn UTR act: 102

Results for O=C(O)c1ccc(N/N=C/c2ccc(-c3cccc(Cl)c3)o2)cc1 ?
aSyn UTR act: -114*

What do the screens show for `CS/C(N)=N/C(=S)Nc1cccc(Cl)c1`?
aSyn UTR act: -143*

What do the screens show for `CCn1nnc(NC(=O)c2ccc(C(C)(C)C)cc2)n1`?
aSyn UTR act: -112*

Results for Cc1ccc(/C=N/NC(=O)c2cccs2)cc1[N+](=O)[O-] ?
aSyn UTR act: -107*

What do the screens show for `Cc1cc(SCC(=O)c2cccc([N+](=O)[O-])c2)nc(=O)[nH]1`?
aSyn UTR act: -91*

Results for O=C(Nc1ccc(OC(F)(F)F)cc1)Nc1cccnc1 ?
aSyn UTR act: -110*

Results for Cn1ncc(Cl)c1C(=O)Nc1ccc(Cl)cn1 ?
aSyn UTR act: -114*

How did COc1cccc(-c2cc(=O)c3cc(NC(=O)c4ccc(N(C)C)cc4)ccc3[nH]2)c1 do in these assays?
aSyn UTR act: 115

Results for CC(=O)CSc1ccc(-c2nc3cc(C)c(C)cc3[nH]2)cn1 ?
aSyn UTR act: 121

Results for Cc1ccc(N=C/C(C(=O)C(F)(F)F)=C(\O)c2cccs2)cc1 ?
aSyn UTR act: -89*

What do the screens show for `O=C(N/N=C/c1cccs1)c1ccccn1`?
aSyn UTR act: -79*

What do the screens show for `COc1cccc(N2CCN(c3cnc4ccccc4n3)CC2)c1`?
aSyn UTR act: -116*

What do the screens show for `Cc1ccc(Nc2nc(N)nc(-c3oc4ccccc4c3C)n2)cc1`?
aSyn UTR act: 91

How did COc1cc2ccccc2cc1C(=O)Nc1nccs1 do in these assays?
aSyn UTR act: -256*

What do the screens show for `COc1nc(N/N=C/c2ccc(-c3ccccc3[N+](=O)[O-])o2)nc(N2CCOCC2)n1`?
aSyn UTR act: -105*

Results for Cc1ccc(Nc2nc(C)c(CCC(C)C)c(=O)[nH]2)cc1 ?
aSyn UTR act: -94*

What do the screens show for `O=C1N=C(N2CCCCC2)S/C1=C\c1cn[nH]c1-c1ccccc1`?
aSyn UTR act: -78*

How did CCCC(=O)Nc1ccc2c(c1)Cc1ccccc1-2 do in these assays?
aSyn UTR act: -138*

How did CC1CCN(C(=O)COC(=O)c2n[nH]c3ccccc23)CC1 do in these assays?
aSyn UTR act: -144*

What do the screens show for `O=C(c1ccc(-c2ccc([N+](=O)[O-])cc2Cl)o1)N1CCOCC1`?
aSyn UTR act: -135*

Results for O=C(Nc1ccc2oc(-c3ccccc3)nc2c1)c1cc(-n2cnnc2)ccc1Cl ?
aSyn UTR act: -64*

Results for O=C(Cc1cccs1)N/N=C/C=C\c1ccco1 ?
aSyn UTR act: -78*

How did Cc1ccc(-c2cc(NC(=O)c3ccccc3)on2)cc1 do in these assays?
aSyn UTR act: -190*

How did O=C(NC1CCCCC1)Sc1ccc(Cl)cc1 do in these assays?
aSyn UTR act: -72*

What do the screens show for `COc1ccc(Cl)cc1C(=O)O/N=C(\N)c1ccc(Cl)cc1`?
aSyn UTR act: -267*

How did COc1cccc(NC(=O)c2nnn(Cc3ccc(Br)cc3F)c2N)c1 do in these assays?
aSyn UTR act: -80*

What do the screens show for `COC(=O)c1sc(-c2cccs2)cc1N`?
aSyn UTR act: -86*

Results for CCC(Sc1nnnn1C)C(=O)Nc1ccc(C(C)=O)cc1 (stereo unspecified) ?
aSyn UTR act: -73*

What do the screens show for `COc1ccc(NC(=O)c2sc(SC)nc2N)cc1`?
aSyn UTR act: -197*

Results for COc1ccc(N2C(=O)c3ccccc3NC23CCCCC3)cc1 ?
aSyn UTR act: -76*

How did COC(=O)c1ccnc(SCC(=O)c2ccccc2)c1 do in these assays?
aSyn UTR act: -117*

What do the screens show for `Cc1ccc(-c2cc(C(=O)NCc3cccs3)no2)cc1`?
aSyn UTR act: -122*

How did CCCCCC(C)NC(=S)NC(=O)c1cc(S(=O)(=O)N2CCOCC2)ccc1C (stereo unspecified) do in these assays?
aSyn UTR act: 66

How did c1ccc(-c2cc3c(ccc4nonc43)nn2)cc1 do in these assays?
aSyn UTR act: -96*

How did O=C(CSc1cn(Cc2ccccc2)c2ccccc12)N1CCOCC1 do in these assays?
aSyn UTR act: -129*

How did CCN(CC)c1ccc2c(cc1=O)[C@@H](NC)CCc1cc(OC)c(OC)c(OC)c1-2 do in these assays?
aSyn UTR act: 107

How did COc1ccc2oc(C(=O)N3CCCc4ccccc43)c(C)c2c1 do in these assays?
aSyn UTR act: -91*

From PubChem
